Assay outcomes: PubChem, several laboratories
This is a sample that favours compounds with a hit; in the whole collection about 4.2% have one here.
Wnt act = activators of Wnt/beta-catenin signaling; Wnt/beta-catenin reporter cell assay, activator, plate reader; activation, % at 9.35 µM; actives 1.2% (n = 300,000); in the data active = activation above about 30%, passing the limit was not always enough
MITF act = MITF TRPM1 promoter activation in melanoma cells. SK-MEL-5 TRPM1-promoter luciferase, 24 h; % of positive control, neutral wells = 0. activation, % at 12.5 µM. actives 0.75% (n = 300,000);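 active = mean activation of at least 80% with every replicate also reaching 80%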
esBAF inh = blocks esBAF chromatin remodeling in mouse ES cells | actives 2% (n = 350,000) | reporter increase, % at 12.5 µM | Bmi1-luciferase knock-in reporter, 24 h; 100% = twice the neutral-well signal | AID 602393; in the data active = activation above about 40%;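 also: a rise in the Bmi1 reporter signal indicates esBAF inhibition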
GAA850 FXN act = activators of GAA850 frataxin (FXN) promoter; HEK293 lucGAA850 FXN promoter luciferase reporter, 24 h; percent of 10 µM SAHA response; activation, % at 6 µM; actives 0.56% (n = 360,000); AID 540364;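 active = activation above the average of all compounds screened plus 3 SD, cutoff fixed separately per campaign, cut at about 7.5% in these data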
AHR activator = human AHR activation; P35869; activation, % at 5 µM; actives 2.5% (n = 320,000); AHR-responsive luciferase reporter cells, luminescence; in the data active = activation above about 47%
GAA30 FXN cntr = GAA30 FXN promoter activation counter-screen. shares compounds with GAA850 FXN act. HEK293 lucGAA30 FXN promoter luciferase, 24 h; DMSO = 0%, 5 µM ipriflavone = 100%. activation, % at 6 µM. actives 66% (n = 1,900);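 active = mean activation above the mean of solvent-only control wells plus 3 SD, cut at about 22% in these data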;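 also: counterscreen of GAA850 promoter hits where activity marks nonselective or luminescence artifacts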
FXN GAA850 conf = confirmation of GAA850 frataxin (FXN) promoter activators | shares compounds with GAA850 FXN act | HEK293 lucGAA850 FXN promoter luciferase reporter, 24 h; 100% = activation by SAHA | activation, % at 6 µM | actives 86% (n = 1,900) | AID 588351;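 active = mean activation above a set limit taken from the primary screen, cut at about 8% in these data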
Of the large screens only hits and unclear results are named; the others gave an inactive call (follow-up assays come after a bar, where shown).

Cc1ccc(-c2ccnc3c(Cl)c(C)nn23)cc1	none
Cc1ccc(-c2nnn3c2nc(Cl)c2ccccc23)cc1	esBAF inh inconclusive (no result: AHR activator)
C#CCNC(=O)c1cc2sccc2n1C	none
O=C(Nc1ccc(Br)cn1)c1cccc(-c2cc3ccccc3oc2=O)c1	GAA850 FXN act 9.4 (no result: esBAF inh) | GAA30 FXN cntr 117.8 | FXN GAA850 conf 32.9
CN(C)/C=C/C(=O)c1cnc(-c2cccc(Cl)c2)s1	none (no result: esBAF inh)
Clc1ccccc1CSc1ncn(-c2ccccc2)n1	esBAF inh 66.8, GAA850 FXN act 8.4, AHR activator 67.9 (no result: Wnt act) | GAA30 FXN cntr 104.4 | FXN GAA850 conf 35.3
CCOC(=O)c1c2ccc(OCC(=O)N/N=C/c3ccc(C)cc3)cc2n2ccccc12	none (no result: Wnt act, esBAF inh)
Cc1cccc(NC(=O)Nc2ccc3c(c2)C(=O)N(C)[C@@H]2CC[C@H](CC(=O)NCc4ccccc4Cl)O[C@@H]2CO3)c1	none (no result: Wnt act, MITF act, GAA850 FXN act, AHR activator)
COc1ccccc1Nc1nc(-c2cccs2)cs1	esBAF inh 52.5, GAA850 FXN act 10.1 | GAA30 FXN cntr 125.8 | FXN GAA850 conf 39.9
COc1cccc(C(=O)/C=C/Nc2cc(C)ccc2O)c1	esBAF inh 63, GAA850 FXN act 11 (no result: Wnt act) | GAA30 FXN cntr 47 | FXN GAA850 conf 33
[O-][N+]1=c2ccc(Nc3ccccc3)cc2=NC12CCCCC2	esBAF inh inconclusive, GAA850 FXN act 10 | GAA30 FXN cntr 46 | FXN GAA850 conf 70
O=C(C[C@@H]1C[C@@H]2c3cc(NC(=O)c4ccc5c(c4)OCO5)ccc3O[C@@H]2[C@H](CO)O1)NC1CCCCC1	none (no result: Wnt act, MITF act, GAA850 FXN act, AHR activator)
Cn1cc([N+](=O)[O-])c(C(=O)Nc2ccc(-c3nc4ccccc4o3)cc2)n1	GAA850 FXN act 8.8 (no result: esBAF inh) | GAA30 FXN cntr 93.2 | FXN GAA850 conf 30.7
C[C@H](CO)N1C[C@H](C)[C@@H](CN(C)Cc2ccccc2)Oc2ncc(C#CC3(O)CCCC3)cc2C1=O	none (no result: Wnt act, MITF act, GAA850 FXN act, AHR activator)
CCOc1c(Cl)cc(C(=O)NCCN2CCCCC2)cc1Cl	GAA850 FXN act 13 (no result: Wnt act) | GAA30 FXN cntr inactive | FXN GAA850 conf inactive
O=C(C=Cc1ccccc1)CC(c1ccccc1)N1CCOCC1 (stereo unspecified)	GAA850 FXN act 7.8 (no result: esBAF inh, AHR activator) | GAA30 FXN cntr 36.4 | FXN GAA850 conf 39.9
CCNc1nc(CSc2ccccc2)nc2sc(C)c(C)c12	GAA850 FXN act 18 (no result: Wnt act, esBAF inh) | GAA30 FXN cntr inactive | FXN GAA850 conf 13
CNC[C@H]1OCCCC[C@H](C)Oc2ccc(NC(=O)c3ccccc3)cc2C(=O)N([C@H](C)CO)C[C@@H]1C	none (no result: Wnt act, MITF act, GAA850 FXN act, AHR activator)
COc1ccc(-n2c(SCC(=O)O)nc3sc4c(c3c2=O)CCCC4)cc1	GAA850 FXN act 8.3 | GAA30 FXN cntr 22 | FXN GAA850 conf 15
O=C(C#Cc1ccccc1)c1ccco1	GAA850 FXN act 12 | GAA30 FXN cntr inactive | FXN GAA850 conf inactive
COc1cc(C(=O)Nc2ccc(NC(=O)c3ccco3)nc2)cc(OC)c1OC	none
C/C(=N\OC(=O)NC1CCCCC1)c1sc(-c2ccccc2)nc1C	none (no result: Wnt act, MITF act)
O=C1C=CC(=O)N1c1ccccc1N1C(=O)C=CC1=O	GAA850 FXN act 8.7 (no result: AHR activator) | GAA30 FXN cntr inactive | FXN GAA850 conf inactive
CCC(=O)N1C[C@@H]2[C@H](c3ccccc31)[C@H](CO)N2C(=O)Nc1ccccc1	none (no result: Wnt act, MITF act, GAA850 FXN act, AHR activator)
CCCC(=O)Nc1ccc2c(c1)OC[C@@H](C)N(C(=O)CN(C)C)C[C@H](C)[C@@H](OC)CN(C)C2=O	none (no result: Wnt act, MITF act, GAA850 FXN act, AHR activator)
COc1ccc(OC(F)(F)F)cc1CC1(C)C(=O)Nc2cccc(Cl)c21 (stereo unspecified)	none (no result: MITF act, AHR activator)
